# Results from PubChem BioAssay AID504840 (Johns Hopkins Ion Channel Center, 2011).
# The whole screen tested about 1,500 compounds, of which about 890 (59%) were called active.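 How the source made its calls: active means inhibition of the choline-evoked signal at any tested dose together with a fitted dose-response curve; inactive means no inhibition at any dose or no curve.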 So high a share suggests a set chosen from earlier hits. A selection follows. A call without a number means that no potency is given here. Potency and affinity values are given separately.
# Target: High affinity choline transporter 1 (Homo sapiens) (UniProt Q9GZV3)
# Experiment: CHT inhibitors, dose response, cell-based, 5-point CRC, membrane potential dye (AID 504840)
# Conditions: HEK293-CHT, choline-induced depolarization, CHT with LV-to-AA double alanine mutation; series mostly up to 37 µM
# High affinity choline transporter 1 (Homo sapiens), sequence (Q9GZV3 whole entry, looked up): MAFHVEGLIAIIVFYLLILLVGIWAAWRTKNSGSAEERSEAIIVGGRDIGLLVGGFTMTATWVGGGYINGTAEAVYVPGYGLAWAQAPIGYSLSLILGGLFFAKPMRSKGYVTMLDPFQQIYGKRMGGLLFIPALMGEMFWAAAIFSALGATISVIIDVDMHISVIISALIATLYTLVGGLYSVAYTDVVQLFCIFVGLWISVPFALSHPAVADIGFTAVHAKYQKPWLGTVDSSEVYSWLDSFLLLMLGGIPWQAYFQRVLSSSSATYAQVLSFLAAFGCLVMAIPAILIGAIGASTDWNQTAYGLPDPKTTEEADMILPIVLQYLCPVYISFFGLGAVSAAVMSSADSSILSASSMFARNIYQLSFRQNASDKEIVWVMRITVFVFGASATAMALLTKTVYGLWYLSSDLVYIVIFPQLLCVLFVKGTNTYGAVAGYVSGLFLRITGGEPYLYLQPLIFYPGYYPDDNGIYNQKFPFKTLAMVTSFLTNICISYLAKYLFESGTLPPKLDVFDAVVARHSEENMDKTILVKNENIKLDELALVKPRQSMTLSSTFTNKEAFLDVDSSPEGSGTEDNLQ
row,SMILES,outcome
1,COC(=O)C1=C(N)Oc2cc(C)n(CCc3ccccc3)c(=O)c2C1c1cccnc1 (stereo unspecified),inactive
2,CC(OC(=O)c1cc2sccc2n1C)C(=O)NC(C)(C)C (stereo unspecified),inactive
3,COc1ccc(N2CCN(CC(=O)Nc3c(C)cc(C)cc3C)CC2)cc1,inactive
4,CN(C)c1ccc(Nc2c3c4c(cccc4n(C)c2=O)C(=O)c2ccccc2-3)cc1,inactive
5,CCCCOC(=O)c1ccc(NC(=O)c2cc(Cl)c(Cl)cc2C(=O)O)cc1,inactive
6,O=C(CC(=O)c1c(F)cccc1Cl)c1ccccc1O,inactive
7,CCCCNS(=O)(=O)c1ccc(NC(=O)Cc2ccccc2[N+](=O)[O-])cc1,inactive
8,CC(=O)c1cc2c(cc1NC(=O)CCNC(=O)c1ccccc1Cl)OCO2,inactive
9,Cc1ccc2[nH]c3c(c2c1)CN(C(=O)CN1CCN(Cc2ccc4c(c2)OCO4)CC1)CC3,inactive
10,CCOc1[nH]c(/N=C/c2ccco2)c(C#N)c1C#N,inactive
11,CC(C)(C)C(=O)N1CCN(c2ccc(NC(=O)c3ccc4c(c3)OCCO4)cc2)CC1,inactive
12,Cc1ccc(CNC(=O)N[C@@H](Cc2ccccc2)C(=O)O)cc1,inactive
13,COc1ccc(C(=O)NC(=S)NNC(=O)CCc2ccccc2)cc1,inactive
14,CC1=C(C(=O)OC(C)C)C(c2ccc(Br)s2)NC(=O)N1C (stereo unspecified),inactive
15,COC(=O)CCCCCN1C(=O)NC(C2CC2)C(C(=O)OCc2ccccc2)=C1C (stereo unspecified),inactive
16,CCOC(=O)c1cnc2c(Cl)cc(Cl)cc2c1NCCOCCO,inactive
17,O=C(CS(=O)(=O)Nc1ccc(F)cc1Cl)Nc1ccc(F)cc1Cl,inactive
18,CC(C(=O)NC1CCS(=O)(=O)C1)N1C(=O)/C(=C/c2ccc(Cl)cc2)SC1=S (stereo unspecified),inactive
19,Cc1ccc(S(=O)(=O)NCCC(=O)NC(C)CCc2ccccc2)cc1 (stereo unspecified),inactive
20,Cc1n[nH]c(=O)c2c(NC(=O)CSc3nc4ccccc4c(=O)n3C(C)C)oc(C)c12,inactive
21,CC(C)n1c(=S)[nH]c2cc(Cl)ccc21,inactive
22,CCn1cc(C(=O)N(CCC(C)C)c2c(N)n(Cc3ccccc3)c(=O)[nH]c2=O)c(=O)c2ccc(C)nc21,inactive
23,Fc1ccc(-c2nc3c(-c4ccc(F)cc4)cnn3cc2CCN2CCOCC2)cc1,inactive
24,CN1CCN(c2ccc(NC(=O)c3ccc(Cl)cc3Cl)cc2)CC1,inactive

row,SMILES,outcome
1,CSC1=C(C#N)C(c2ccncc2)C(C(=O)Nc2ccccc2)=C(C)N1 (stereo unspecified),inactive
2,CCN(CCNC(=O)CN1CCN(Cc2ccc(Cl)cc2)C1=O)c1ccccc1,inactive
3,Cc1ccccc1Nc1c(-c2ccncc2)nc2ccc(Br)cn12,inactive
4,Cc1ccc(NC(=S)Nc2cccc3cnccc23)cc1C,inactive
5,Cc1ccc(NC(=S)Nc2ccc(F)cc2)cc1C,inactive
6,COc1ccc([N+](=O)[O-])c(S(=O)(=O)c2ccccc2)n1,inactive
7,COc1ccc(OCc2cccc(C(=O)Nn3cc([N+](=O)[O-])cn3)c2)cc1,inactive
8,Cc1cc2c(ncn2Cc2ccccc2)c([N+](=O)[O-])c1C,inactive
9,CC(C)c1cc(C(=O)NNC(=S)NC2CCCCC2)cs1,inactive
10,CCN(CC)S(=O)(=O)c1ccc(/C=C/C(=O)NC2CCCCC2)cc1,inactive
11,O=C(CCc1ccc(S(=O)(=O)N2CCOCC2)cc1)N1CCc2ccccc2C1,inactive
12,COc1ccc(S(=O)(=O)N2CCC(C(=O)N3CCc4ccccc4C3)CC2)cc1,inactive
13,CNCC(O)c1ccc(O)c(O)c1 (stereo unspecified),inactive
14,C#CC[N+](CC)(CC)CC#Cc1ccccc1,inactive
15,Cc1cc(=O)[nH]c(SCC(=O)/C=C2\N(C)c3ccccc3C2(C)C)n1,inactive
16,CC(=O)Oc1ccc(C(=O)Nc2ccc(S(=O)(=O)NCC3CCCO3)cc2)cc1 (stereo unspecified),inactive
17,Cn1cnnc1Sc1ccc(C(=O)NCCC(c2ccccc2)c2ccccc2)cc1[N+](=O)[O-],inactive
18,COc1cc(C(=O)NC(=S)NNC(=O)[C@H]2C[C@@H]2c2ccccc2)cc(OC)c1OC,inactive
19,O=C(Nc1ncc([N+](=O)[O-])s1)C1CC(=O)N(c2ccc(F)cc2)C1 (stereo unspecified),inactive
20,Cc1ccc(N2CC(C(=O)Nc3ncc([N+](=O)[O-])s3)CC2=O)cc1 (stereo unspecified),inactive
21,CCCCCC(=O)c1ccc(O)cc1O,inactive
22,CCN(CC)CCCNC(=O)c1cn(CC)c2ccc(S(=O)(=O)N(C)C3CCCCC3)cc2c1=O,inactive
23,CCCCn1c(SCc2nnc(-c3ccccc3)o2)nc2c1c(=O)n(C)c(=O)n2C,inactive
24,Cn1nc(C(=O)NCCCN2CCCCC2)c2c1-c1ccccc1SC2,inactive

row,SMILES,outcome
1,CC1CCCC(C)N1CCCNC(=O)c1ccc2c(c1)NC(=O)c1ccccc1S2 (stereo unspecified),inactive
2,CCCCCCCCCCCCN1[C@@H](CC(=O)O)c2cc(C(F)(F)F)ccc2S1(=O)=O,inactive
3,CN(Cc1ccccc1F)C(=O)CCCNC(=O)c1ccc(Cl)cc1,inactive
4,Cn1c2ccccc2c(=O)c2c(O)cccc21,inactive
5,O=C(c1cnn2c(C(F)(F)F)cc(-c3cccs3)nc12)N1CCN(Cc2ccccc2)CC1,inactive
6,C#CCNc1c2c(nc3ncnn13)CC(C)CC2 (stereo unspecified),inactive
7,Cc1ccccc1OCCC(=O)OCC(=O)c1c(N)n(CC(C)C)c(=O)n(C)c1=O,inactive
8,CC(C)Cn1c(N)c(C(=O)COC(=O)CCNS(=O)(=O)c2ccccc2)c(=O)n(C)c1=O,inactive
9,CCc1c(C)nc2ncnn2c1NCCc1ccc(Cl)cc1,inactive
10,O=C(C1CCN(S(=O)(=O)c2ccc3ccccc3c2)CC1)N1CCN(c2ncccn2)CC1,inactive
11,CCn1c(N2CCN(S(=O)(=O)c3ccc(OC)cc3)CC2)nc2ccccc21,inactive
12,O=C(COc1ccccc1/C=C1\SC(=O)NC1=O)Nc1ccccc1,inactive
13,CCN(CC)C(=O)CSc1nc2ccc(NC(=O)CSc3nccn3C)cc2s1,inactive
14,Cc1ccc2c(c1)N(S(=O)(=O)c1ccc(CN3C(=O)c4cccnc4C3=O)s1)CCO2,inactive
15,O=C(Cn1nc(-c2ccccc2)ccc1=O)NCc1ccc(F)cc1,inactive
16,O=[N+]([O-])c1cc(-c2ncccn2)c([N+](=O)[O-])s1,inactive
17,Cc1cc(C(=O)CSc2n[nH]c(N)n2)c(C)n1-c1ccc(F)cc1,inactive
18,Cn1c(CN2CCCC2)c(C#N)c2ccccc21,inactive
19,NS(=O)(=O)c1ccc(CCNCc2cc(Cl)ccc2OCc2ccccc2)cc1,inactive
20,Cc1cccc(NC(=O)c2ccccc2O)c1C,inactive
21,Cc1nnc(SC(C)C(=O)Nc2sc3c(c2C#N)CCCC3)[nH]c1=O (stereo unspecified),inactive
22,CCOC(=O)C1CCN(C(=O)CSCc2nc(-c3ccc(OCC)cc3)oc2C)CC1,inactive
23,Cc1nc([N+](=O)[O-])c(Br)n1Cc1ccccc1,inactive
